Measurements taken from article PMC9911399, “Two distinct binding modes provide the RNA-binding protein RbFox with extraordinary sequence specificity”.
Positions count from the first letter of the chain named. Whole data set: some 16,000 sequences, median “ka relative to ugcaugu” near 0.096, cut for the highest 2% near 0.35. Only a selection was taken, and the highest values are over-represented in it overall.

T1: RBFOX1 RRM RbFoxmut (Fox-RRM*) (Homo sapiens, UniProt Q9NWB1 109-208, R118D;E147R;N151S;E152T)
T1 sequence: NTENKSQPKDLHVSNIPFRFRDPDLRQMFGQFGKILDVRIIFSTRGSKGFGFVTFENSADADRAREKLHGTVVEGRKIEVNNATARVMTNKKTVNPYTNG

B1: ACGUCCU (DNA:RNA)
RNA: GGGAGACCGGAAUUCAGAUUGUCCACGUCCUUUAAAUCCCGUCGUAGCCACCA
DNA 1: CAATCTGAATTCCGGTCTCCC
DNA 2: TGGTGGCTACGACGGGATT
B2: AACCAGA (DNA:RNA)
RNA: B1 RNA with C26A, G27C, U28C, C29A, C30G, U31A
DNA 1: CAATCTGAATTCCGGTCTCCC
DNA 2: TGGTGGCTACGACGGGATT
B3: CAAACUC (DNA:RNA)
RNA: B1 RNA with A25C, C26A, G27A, U28A, C30U, U31C
DNA 1: CAATCTGAATTCCGGTCTCCC
DNA 2: TGGTGGCTACGACGGGATT
B4: AGAAGAU (DNA:RNA)
RNA: B1 RNA with C26G, G27A, U28A, C29G, C30A
DNA 1: CAATCTGAATTCCGGTCTCCC
DNA 2: TGGTGGCTACGACGGGATT
B5: UCCCCGG (DNA:RNA)
RNA: B1 RNA with A25U, G27C, U28C, C30G, U31G
DNA 1: CAATCTGAATTCCGGTCTCCC
DNA 2: TGGTGGCTACGACGGGATT
B6: AAAAAGC (DNA:RNA)
RNA: B1 RNA with C26A, G27A, U28A, C29A, C30G, U31C
DNA 1: CAATCTGAATTCCGGTCTCCC
DNA 2: TGGTGGCTACGACGGGATT
B7: AAAUUGC (DNA:RNA)
RNA: B1 RNA with C26A, G27A, C29U, C30G, U31C
DNA 1: CAATCTGAATTCCGGTCTCCC
DNA 2: TGGTGGCTACGACGGGATT
B8: GCACGUA (DNA:RNA)
RNA: B1 RNA with A25G, G27A, U28C, C29G, C30U, U31A
DNA 1: CAATCTGAATTCCGGTCTCCC
DNA 2: TGGTGGCTACGACGGGATT
B9: GCACGUG (DNA:RNA)
RNA: B1 RNA with A25G, G27A, U28C, C29G, C30U, U31G
DNA 1: CAATCTGAATTCCGGTCTCCC
DNA 2: TGGTGGCTACGACGGGATT
B10: GCACGAA (DNA:RNA)
RNA: B1 RNA with A25G, G27A, U28C, C29G, C30A, U31A
DNA 1: CAATCTGAATTCCGGTCTCCC
DNA 2: TGGTGGCTACGACGGGATT
B11: GCACGUC (DNA:RNA)
RNA: B1 RNA with A25G, G27A, U28C, C29G, C30U, U31C
DNA 1: CAATCTGAATTCCGGTCTCCC
DNA 2: TGGTGGCTACGACGGGATT
B12: ACGUCCG (DNA:RNA)
RNA: B1 RNA with U31G
DNA 1: CAATCTGAATTCCGGTCTCCC
DNA 2: TGGTGGCTACGACGGGATT
B13: ACGCACG (DNA:RNA)
RNA: B1 RNA with U28C, C29A, U31G
DNA 1: CAATCTGAATTCCGGTCTCCC
DNA 2: TGGTGGCTACGACGGGATT
B14: GCACGAG (DNA:RNA)
RNA: B1 RNA with A25G, G27A, U28C, C29G, C30A, U31G
DNA 1: CAATCTGAATTCCGGTCTCCC
DNA 2: TGGTGGCTACGACGGGATT
B15: GUCCACG (DNA:RNA)
RNA: B1 RNA with A25G, C26U, G27C, U28C, C29A, U31G
DNA 1: CAATCTGAATTCCGGTCTCCC
DNA 2: TGGTGGCTACGACGGGATT
B16: CCGCACG (DNA:RNA)
RNA: B1 RNA with A25C, U28C, C29A, U31G
DNA 1: CAATCTGAATTCCGGTCTCCC
DNA 2: TGGTGGCTACGACGGGATT
B17: GCACGCG (DNA:RNA)
RNA: B1 RNA with A25G, G27A, U28C, C29G, U31G
DNA 1: CAATCTGAATTCCGGTCTCCC
DNA 2: TGGTGGCTACGACGGGATT
B18: GCGCACG (DNA:RNA)
RNA: B1 RNA with A25G, U28C, C29A, U31G
DNA 1: CAATCTGAATTCCGGTCTCCC
DNA 2: TGGTGGCTACGACGGGATT
B19: CGCACCG (DNA:RNA)
RNA: B1 RNA with A25C, C26G, G27C, U28A, U31G
DNA 1: CAATCTGAATTCCGGTCTCCC
DNA 2: TGGTGGCTACGACGGGATT
B20: UGCUUUG (DNA:RNA)
RNA: B1 RNA with A25U, C26G, G27C, C29U, C30U, U31G
DNA 1: CAATCTGAATTCCGGTCTCCC
DNA 2: TGGTGGCTACGACGGGATT

Target: T1, RBFOX1 RRM RbFoxmut (Fox-RRM*)
Assay: EMSA; HiTS-Eq, 1 nM pool, 10 min; buffer printed only for the single-RNA assays: 10 mM Tris pH 7.5, 150 mM NaCl, 3.4 mM EDTA, 0.001% NP-40, 30 C
Settings: tags: His6 N-terminal (pET28a); label: 5' 32P
Outline: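 Purified wild-type or mutant RbFox RRM at increasing concentrations was equilibrated with 1 nM of 5′-radiolabelled RNA carrying 7 randomized nucleotides for 10 min in 50 µL. Unbound RNA was separated by 8% native PAGE and sequenced. Relative association constants came from read-count changes of each RNA species compared with the control reaction, normalised to the cognate motif.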

| Binder | binding signal |
| --- | --- |
| B1 | 0.0891 KA relative to UGCAUGU |
| B2 | 0.107 KA relative to UGCAUGU |
| B3 | 0.0603 KA relative to UGCAUGU |
| B4 | 0.0749 KA relative to UGCAUGU |
| B5 | 0.0768 KA relative to UGCAUGU |
| B6 | 0.0699 KA relative to UGCAUGU |
| B7 | 0.0959 KA relative to UGCAUGU |
| B8 | 0.382 KA relative to UGCAUGU |
| B9 | 0.324 KA relative to UGCAUGU |
| B10 | 0.256 KA relative to UGCAUGU |
| B11 | 0.117 KA relative to UGCAUGU |
| B12 | 0.121 KA relative to UGCAUGU |
| B13 | 0.354 KA relative to UGCAUGU |
| B14 | 0.405 KA relative to UGCAUGU |
| B15 | 0.114 KA relative to UGCAUGU |
| B16 | 0.236 KA relative to UGCAUGU |
| B17 | 0.184 KA relative to UGCAUGU |
| B18 | 0.397 KA relative to UGCAUGU |
| B19 | 0.17 KA relative to UGCAUGU |
| B20 | 0.179 KA relative to UGCAUGU |
